# CHX counter: counter-screen for Shiga toxin inhibitors: cycloheximide protein synthesis inhibition. cell reporter, cycloheximide protein synthesis inhibition counterscreen. max response, %. actives 12% (n = 300,000). AID 2314; in the data active = max response mostly above about 13%, no sharp cut-off; inactive = mostly below about 14%; note: read at 38.3 µM for the half of the compounds with a filed dose; 0% is about no effect
# SARS PLpro yeast: SARS-CoV PLP inhibition in yeast; S. cerevisiae expressing SARS-CoV PLpro, growth rescue; Potency, µM (top dose mostly 32.9 µM), for the others: at the top dose activity, positive = growth rescue, actives largely listed as activators; actives 0.19% (n = 330,000); AID 485353; calls by dose curve; note: potency is the fitted concentration of half-maximal effect; 0% is about no effect; nearly all actives have a fitted effect of over 55% in size
# NS1 function inh: blocks influenza NS1 protein function; Potency, µM (titrated, usually from 46.1 µM), inactives show top-dose activity, positive = more growth; actives 0.4% (n = 270,000); calls by dose curve; note: potency is the fitted concentration of half-maximal effect; actives are rising curves; nearly all actives have a fitted effect of over 50% in size
#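 A cell-based growth assay was used: compounds that relieve NS1-induced slow growth of budding yeast raise OD600. Assay medium was yeast nitrogen base with ammonium sulphate and -URA supplement, pH 6.0, with 2% galactose.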
# TbPYK inhibitor: T. brucei pyruvate kinase inhibition. actives 0.12% (n = 410,000). Potency, µM (doses to about 76.8 µM), inactives show at the top dose activity, negative = inhibition, usual class: inhibitors. Q57TT1. TbPYK enzyme, Kinase-Glo Plus ATP luminescence, 45 min. AID 624173; note: potency is the fitted concentration of half-maximal effect; % is set by controls: 0 for no effect and ±100 for the full control effect; nearly all actives have a fitted effect of over 50% in size
#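 Assay buffer: 50 mM TEA pH 7.2, 100 mM KCl, 10 mM MgCl2, 0.05% BSA, 0.01% Tween-20. Pyruvate kinase from T. brucei plus substrate met compound, then ADP (130 uM final). Luminescence was read post 45 min RT.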
# Shiga toxin inh: blocks Shiga toxin action in Vero cells; Vero cells, Shiga toxin protein synthesis inhibition reporter; inhibition, % at 38.7 µM; actives 9.2% (n = 290,000); AID 2315; in the data active = inhibition mostly above about 28%, no sharp cut-off; inactive = mostly below about 43%; note: 0% is about no effect
# LmPK inhibitor: blocks Leishmania mexicana pyruvate kinase activity; Q27686; purified LmPK, Kinase-Glo ATP luminescence, 1 h; Potency, µM (titrated, usually from 57.5 µM), without a hit: top-dose activity change, negative = inhibition, actives largely listed as inhibitors; actives 0.37% (n = 290,000); AID 1721; note: potency is the fitted concentration of half-maximal effect; % is set by controls: 0 for no effect and ±100 for the full control effect
# Target sequence (Q27686 whole entry, looked up): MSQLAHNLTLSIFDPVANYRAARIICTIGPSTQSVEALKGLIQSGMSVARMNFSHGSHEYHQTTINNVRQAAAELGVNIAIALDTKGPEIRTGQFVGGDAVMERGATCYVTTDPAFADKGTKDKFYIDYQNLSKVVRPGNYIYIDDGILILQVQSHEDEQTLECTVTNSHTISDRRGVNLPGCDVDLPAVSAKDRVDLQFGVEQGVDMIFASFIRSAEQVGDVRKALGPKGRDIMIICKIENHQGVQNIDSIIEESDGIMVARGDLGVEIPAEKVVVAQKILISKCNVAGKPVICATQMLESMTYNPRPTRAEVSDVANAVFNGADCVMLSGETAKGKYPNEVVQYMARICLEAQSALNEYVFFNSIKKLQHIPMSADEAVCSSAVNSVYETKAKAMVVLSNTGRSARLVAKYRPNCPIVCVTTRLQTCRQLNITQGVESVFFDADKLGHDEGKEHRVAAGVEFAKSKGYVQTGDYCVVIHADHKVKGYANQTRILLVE
#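 ATP generated from ADP (0.1 mM) and PEP (0.5 mM) by 0.1 nM LmPK over 1 h at room temperature (pH 7.2 imidazole buffer) was detected by coupled luciferase luminescence. Values were normalized to uninhibited and no-enzyme wells.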
# * marks the source's active call; other numbers are inactive results; ? = inconclusive; / = not tested or not shown; + = active, no number. This is one part of a sample in which hits are shown more often than they occur. Unless noted, calls come from the whole dose curve; as a rule, active = well fitted curve in the direction sought with a large enough effect; inconclusive = small, poorly fitted or top-dose-only effect, or another doubt; inactive = no such curve, though single readings can be large; an effect the other way counts as inactive or inconclusive.
SMILES,CHX counter,SARS PLpro yeast,NS1 function inh,TbPYK inhibitor,Shiga toxin inh,LmPK inhibitor
CC(=O)c1ccc(N2CCN(C(=O)c3ccc(Cn4c(=S)[nH]c5ccc(N6CCOCC6)cc5c4=O)cc3)CC2)cc1,15.5,0.1%,/,2.5%,59.2*,5.1%
CC1(C)Cc2c(c(N3CCCC3)nc3sc(C(=O)Nc4ccccc4)c(N)c23)CO1,40.6*,-3.8%,23.4%,-14.7%,79.7*,-4.2%
CCOc1ccccc1N1CCN(S(=O)(=O)c2cc(C)ccc2OC)CC1,51.3*,-6.8%,-54.3%,0.3%,63.8*,0.1%
COc1ccc(-c2oc3cc(O)c(OC)c(O)c3c(=O)c2OC)cc1,16.3*,-1.8%,-76.5%,-0.9%,15.5,-15.7%
COc1ccc(C(C)(O)c2nc(-c3csc4ccccc34)cs2)cc1 (centres undefined),/,/,/,-0.8%,/,/
CC(C)c1ccc(OCC(=O)NCC(c2ccc(Cl)cc2)N2CCOCC2)cc1 (centres undefined),/,/,/,1.9%,/,/
Cc1cc(C)n2ncc(C(=O)NCc3ccc(Cl)cc3)c2n1,19.2,-22.0%,-76.3%,0.0%,-7.2,5.9%
CC(=O)NC(CC(=O)N1CCCC1)c1ccccc1 (centres undefined),/,/,/,0.6%,/,/
Cc1ccc(C)c(-n2nnc(C(=O)Nc3ccc(Br)cc3)c2C)c1,/,/,/,2.4%,/,/
Cc1cc(Nc2ccc(Br)cc2)nc(-c2ccccc2O)n1,13.7,-2.3%,-2.7%,-1.7%,18.3,-0.3%
O=C(N/N=C/C=C\c1ccco1)c1ccccn1,24.0*,-1.2%,2.8%,-15.5%,40.2,-4.4%
O=C1CSC(=S)N1/N=C/C=C/c1ccccc1,9.9,13.7%,20.8%,-7.7%,34.9,7.8%
CC(=O)N1CCc2c(sc(NC(=O)c3ccc([N+](=O)[O-])o3)c2C#N)C1,29.6,-0.3%,3.7%,-15.4%,82.1*,-19.8%
CNC(=S)N(Cc1cc2cc(C)ccc2n2nnnc12)CC(C)(C)CN(C)C,-3.0,2.5%,10.1%,-0.1%,-17.4,-0.8%
O=C(N/N=C/c1c(O)ccc2ccccc12)c1cccc(C(F)(F)F)c1,-4.8,3.98µM*,-50.6%,4.4%,-10.8,1.0%
Cc1cccc(OCC(=O)Nc2ccccc2C(=O)OCc2cc(=O)n3ccsc3n2)c1,/,/,/,1.1%,/,/
Cc1ccc(C(=O)OCC(=O)NC2CCCC2)cc1C,21.7*,-1.2%,-3.7%,1.5%,54.3*,-4.4%
O=c1cc(-c2ccc([N+](=O)[O-])cc2)c2ccc(O)cc2o1,2.6,-1.0%,/,-0.3%,24.4,-7.4%
COc1cc(C=O)ccc1OCCSc1ccc(C)cc1,39.1*,-9.1%,-11.8%,1.0%,46.1*,0.0%
CCC1=Nc2cc(C(=O)NCc3ccccc3OC)ccc2Sc2ccc(Cl)cc21,/,/,/,-9.6%,/,/
CC(C)NC(=O)C1CCN(c2ccc(S(=O)(=O)N3CCOCC3)cc2Cl)CC1,-4.8,-0.7%,-5.5%,-0.8%,-5.5,-1.0%
COc1ccccc1/C=C1\CCC(C2CCCC2)C1=O (centres undefined),34.2*,5.1%,3.4%,-0.8%,43.0*,-5.6%
N/C(=N\OC(=O)CCCc1ccccc1)c1cccnc1,21.3*,-7.2%,-4.4%,-5.0%,40.0*,-3.3%
Cc1cc(N/C(=N/S(=O)(=O)c2ccc(F)cc2)c2ccccc2)n(-c2ccccc2)n1,-3.6,-1.8%,1.4%,0.8%,-5.6,6.6%
NC1=NC(c2ccccc2)N=C(Nc2ccccc2)N1 (centres undefined),14.1*,-1.0%,-20.4%,/,19.8,0.7%
SMILES,CHX counter,SARS PLpro yeast,NS1 function inh,TbPYK inhibitor,Shiga toxin inh,LmPK inhibitor
O=C(Nc1ccccc1O)c1ccc(C(=O)c2ccccc2)o1,26.7*,-7.0%,-13.5%,3.2%,35.0*,3.3%
Cc1ccccc1C(=O)NC(=S)N(C)C1CCCCC1,26.3*,1.0%,-2.5%,-14.0%,30.9*,-7.8%
Cc1csc(NC(=O)Cc2ccccc2Cl)n1,39.8*,?,19.2%,3.8%,110.3*,-2.1%
CC(NS(=O)(=O)c1ccc2c(c1)CCN2C(=O)CCCC(=O)O)c1ccccc1 (centres undefined),/,/,/,2.2%,/,/
COC(=O)COc1ccc(S(=O)(=O)Nc2ccc3c(c2)OCO3)cc1,4.5,?,0.7%,-0.3%,14.5,-10.2%
CCOc1ccc(C(=O)Nc2ccccc2-c2ccccc2)cc1Cl,-1.8,-0.7%,-10.2%,2.2%,2.0,13.4%
N/C(Cc1ccc(Cl)cc1)=N\OC(=O)c1ccccc1,23.7*,-37.1%,-188.4%,0.5%,56.9,3.1%
COc1ccc(C(=O)c2coc3c2C(=O)C(=O)c2ccccc2-3)cc1,33.0*,-4.3%,-80.2%,-3.2%,75.7*,5.4%
Cc1c(C(=O)NCc2ccoc2)oc2ccc3c(c12)C(=O)CC(C)(C)O3,61.0*,-12.0%,-6.3%,-3.1%,119.1*,0.2%
Cc1cc(NC(=O)c2ccoc2C)no1,11.0*,-14.5%,10.7%,-18.8%,24.8,17.8µM*
CC(C)NC(=O)c1ccc(CSc2nc3ccncc3n2Cc2cccc(F)c2)cc1,/,/,/,1.6%,/,/
CCCNC(=O)C1Cc2cc(S(=O)(=O)N3CCCCCC3)ccc2N1C(C)=O (centres undefined),/,/,/,1.2%,/,/
N/C(=N\OC(=O)c1cccc(Cl)c1)c1cccnc1,47.5*,-21.5%,4.7%,-11.6%,98.6*,-12.4%
C/C(=N\NC(=O)c1nn(C)c(C)c1Br)c1cccc(NC(=O)c2ccc(F)cc2)c1,72.1*,-2.7%,-11.7%,1.0%,+,-3.5%
COC(=O)CSc1nc2ccc(C)cc2cc1C#N,36.4*,0.7%,/,2.3%,149.2*,14.0%
Cc1ccc(NC(=O)CSc2nnc(NC(=O)NC3CCCCC3)s2)cc1,/,/,/,-1.4%,/,/
c1ccc(-c2nc3nc4ccccc4nc3n2CC2CCCO2)cc1 (centres undefined),30.4*,0.4%,0.7%,3.6%,30.2,1.0%
CCOc1cc(/C=C2\C(=O)N(CCC#N)N=C2C)ccc1OCC(N)=O,-1.4,2.3%,/,-11.3%,-3.2,1.1%
Nc1cccn2c(-c3ccc(Cl)cc3)cnc12,47.3*,-9.1%,/,-5.3%,197.1*,-24.4%
O=C1NC(c2cccc3ccccc23)Nc2ccccc21 (centres undefined),/,/,/,-3.5%,/,/
CC(C)c1cc(C(=O)N2CCCC(CCC(=O)N3CCN(c4ccccn4)CC3)C2)no1 (centres undefined),-1.2,-1.1%,-1.3%,2.6%,18.2,3.7%
Cc1ccc(C)c(NC(=S)NNC(=O)c2csc(C(C)C)c2)c1,18.5*,10µM*,-9.0%,-1.4%,27.6,-3.8%
CC(=O)c1ccc(NC(=O)CS(=O)(=O)c2cn(CC(=O)N3CCOCC3)c3ccccc23)cc1,-0.4,3.7%,1.2%,6.2%,-8.7,-1.5%
CCc1ccc(NC(=O)c2cc3c(=O)n(Cc4cccs4)ccc3nc2C)cc1,/,/,/,5.8%,/,/
CSc1ccc(CNc2ccccn2)cc1,38.0*,-3.3%,-3.3%,1.4%,117.4*,-2.8%
COc1ccc(OCc2cc(C(=O)N3CCC(c4ccccc4)CC3)no2)c(Cl)c1,77.6*,4.4%,-5.2%,-2.0%,105.8*,-2.9%
C/C(=N\NC(=O)c1c(Br)c(C)nn1C)c1cccc(NC(=O)c2ccccc2F)c1,20.7*,-3.4%,-1.7%,-0.4%,66.2*,-1.2%
CC(C)(C)c1cc(NC(=O)Nc2ccccc2)no1,32.6*,-0.5%,-3.7%,6.2%,70.3*,2.4%
O=C1C=C(c2ccc3ccccc3c2)C[C@@H](c2ccc(F)cc2)C1,/,-22.0%,/,-3.0%,/,/
